Source: PubChem BioAssay AID504891 (National Center for Advancing Translational Sciences (NCATS), 2011)
In all, about 390,000 compounds went through this assay and about 35 (0.009%) were called active. Roughly 6% stayed inconclusive and do not appear here. Calls follow the shape of the dose curve; as a rule, active = well fitted inhibition curve with a large enough effect in the polarisation, with a control signal flat (not every such curve was filed as active); inconclusive = small, poorly fitted or top-dose-only effect, or effect the other way, or a change in a side signal; inactive = no such curve, though single readings can be large or run the other way; the % refers to the polarisation. Only a selection was taken, and actives are over-represented in it overall.

biological target: Peptidyl-prolyl cis-trans isomerase NIMA-interacting 1 (Homo sapiens) (UniProt Q13526); assay: qHTS Assay to Find Inhibitors of Pin1; settings: Pin1 FP peptide displacement, HiFluor488, 10 min; series mostly up to 115 µM
From the text: NIH Molecular Libraries Probe Production Network [MLPCN]
NIH Chemical Genomics Center [NCGC]
The unique chemical properties of Pro allow for the adoption of two completely distinct amide bond conformations (cis and trans). Peptidyl-prolyl cis/trans isomerases (PPIases) are evolutionary conserved enzymes that catalyze cis/trans isomerization of peptidyl-prolyl peptide bonds. Distinct from all other PPIases such as cyclophilins and FK506-binding proteins (FKBPs), Pin1 binds a subset of phos.Ser/Thr-Pro-containing proteins using its protein-targeting WW domain and isomerizes only specific phos.Ser/Thr-Pro bonds, which cannot be effectively catalyzed by other known PPIases.
Pin1-catalyzed conformational regulation can control a spectrum of activities of many key regulators in diverse cellular processes such as cell growth, genotoxic and other stress responses, immune response, germ cell development, neuronal differentiation and survival. Pin1 has emerged as a novel molecular timer that modulates its multiple targets at various steps of a given cellular process to synergistically control the amplitude and duration of a cellular response or process. Importantly, Pin1 is tightly regulated by multiple levels and its deregulation has an important role in a growing number of pathological conditions, including cancer, Alzheimer's disease, aging, asthma and microbial infection, providing a potentially new therapeutic option.
The goal of this screen is to find small-molecule inhibitors of Pin1 using a fluorescence polarization competition assay. A HiFluor-488-labeled peptide binds to the active site of Pin1 and can be displaced by compounds. Compounds were screened as a concentration-titration series that ranged from 57 uM to 0.7 nM.
NCGC Assay Protocol Summary:
Pin1 (0.6 uM) was dispensed into black, solid 1536-well plates at 2 uL/well in 10 mM HEPES (pH 7.5), 10 mM NaCl, 0.01% Tween20, 1 mM DTT, and 1% glycerol. Then, 23 nL of compounds or DMSO were delivered to each well using a pin tool. Two uL of Pin1-1b-HiFluor488 peptide (10 mM HEPES (pH 7.5), 10 mM NaCl, 0.01% Tween20, 1 mM DTT, and 1% glycerol, 0.02 uM Pin1-1b-HiFluor488) was then dispensed, and plates were incubated at room temperature for 10 min. The plates were measured on a ViewLux plate reader for fluorescence polarization signal using a 480/20 nM nm excitation filter and 540/25 nM nm S and P emission filters with a 20 second exposure. The %Activity was determined from the corrected fluorescence polarization values. Unlabeled Pin1-1c peptide was used as a control (3.5 mM two-fold serial; 20 uM final concentration) along with a 1x (0.3 uM) and 0x (no-enzyme) Pin1 enzyme control to normalize %Activity of identified inhibitors; 0x enzyme values corresponded to 100%Activity (full inhibition), while 1x Pin1 enzyme values were used to normalize 0%Activity (no inhibition).
Concentration-response curves were fitted to the signals arising from the resulting fluorescence polarization. The concentration-effect curves were then classified based on curve quality (r2), response magnitude and degree of measured activity, and compounds were subsequently categorized based on their curve class.
Keywords: Peptidyl prolyl isomerase, Pin1, fluorescence polarization, MLSMR, MLPCN, NIH Roadmap, qHTS, NCGC

Sequence of Peptidyl-prolyl cis-trans isomerase NIMA-interacting 1 (Homo sapiens) (Q13526 whole entry, looked up): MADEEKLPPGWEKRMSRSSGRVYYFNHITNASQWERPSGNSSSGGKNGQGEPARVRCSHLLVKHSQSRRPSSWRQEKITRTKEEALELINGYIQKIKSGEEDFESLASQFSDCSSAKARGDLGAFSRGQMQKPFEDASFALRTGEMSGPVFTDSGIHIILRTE

activity, negative = inhibition, inactive:
COc1ccccc1CNC(=O)c1ccc(NC(=O)N2CC(C)Sc3ccccc32)cc1 (configuration not stated)
CCOc1ccccc1C(=O)Nc1ccc(S(=O)(=O)N2CCCCC2c2cccnc2)cc1 (configuration not stated)
CCOc1ccc2oc(=O)cc(CN3CCN(C(=O)c4ccc(F)cc4)CC3)c2c1
COc1ccc(OC)c(NC(=O)CSc2nc3ccccc3nc2N2CCCCC2)c1
COc1cc(C(=O)N2CCN(c3ccc(Nc4ccc(C)cc4)nn3)CC2)cc(OC)c1OC
c1coc(CCNc2ncnc3ccc(-c4ccc5c(c4)OCO5)cc23)c1
Cc1nn2c(=O)cc(COC(=O)c3ccccc3NC(=O)COc3ccccc3C)nc2s1
CC(=O)NC(c1cccs1)c1cc(Cl)c2cccnc2c1O (configuration not stated)
CCCS(=O)(=O)N1CCC(n2c(C(F)(F)F)nc3cccnc32)CC1
COc1cc(OC)c2c(C)cc(=O)oc2c1C(CCN1CCCCC1)c1ccc(N(C)C)cc1 (configuration not stated)
O=C(c1ccc2c(c1)N(Cc1ccccc1)C(=O)c1ccccc1S2(=O)=O)N1CCC(Cc2ccccc2)CC1
COC(=O)c1ccccc1NC(=O)c1ccc(C#N)cc1
O=S(=O)(NCCc1nnc2ccc(SCc3ccc(Cl)cc3Cl)nn12)c1ccccc1
CCOC(=O)c1cccc(NC(=O)Cn2cnc3nc4c(cc3c2=O)CCCC4)c1
COc1cc(F)c(S(=O)(=O)N2CCCN(S(=O)(=O)c3ccc(N)cc3)CC2)c(F)c1
CC(C)Oc1cccc(-c2cnc(N3CCC(C(N)=O)CC3)s2)c1
COc1cccc(C(=O)N(Cc2cccc(Cl)c2)Cc2ccco2)c1
C=CCNC(=O)c1ccc2nc(-c3ccco3)c(-c3ccco3)nc2c1
Cc1c(-c2cccc(NC(=O)C(C)(C)C)c2)nc2ncccn12
O=C(CSCc1cnn(-c2ccccc2)c1-n1cccc1)NCc1ccc(Cl)cc1
Cc1ccc(-c2nc3ccccn3c2Nc2c(C)cccc2C)o1
NC(=O)C1CCN(c2ncc(-c3ccc(Cl)cc3)s2)CC1
N#Cc1nc(NCc2ccc(Cl)c(Cl)c2)c2ncn(CCCO)c2n1
COC(=O)c1ccc(NC(=O)c2cnn(-c3ccc(Cl)cc3)c2C2CCN(C(=O)OC(C)(C)C)CC2)cc1
Oc1ccc(/C=C/c2c(F)cccc2F)c2cccnc12
O=C1C(F)N([S+](=O)([O-])c2ccc3c(c2)OCCO3)CCN1[S+](=O)([O-])c1c(F)cccc1F (configuration not stated)
COc1ccc(CCC(=O)NCc2ccc3c(c2)CCN3C(=O)c2ccc(F)cc2)cc1
